The record followed here is PubChem BioAssay (EPA / NIEHS).

The nature of test [1]: ATG_CRE_CIS: Attagene CIS-FACTORIAL HepG2 Assay for human cAMP Responsive Element (CRE) binding protein 3 (AID 2282926). The settings on record: HepG2 CRE cis-reporter, Attagene multiplexed mRNA; actives raise or lower the signal. An outline of the steps:
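HepG2 cells transiently transfected with cis-element-driven multiple reporter transcription units; CRE reporter mRNA measured 24 h after dosing by RT-PCR, 6-FAM labelling, HpaI digestion and capillary electrophoresis. Bidirectional fit versus DMSO baseline.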

The target in test [2] is CCAAT/enhancer-binding protein beta (Homo sapiens) (UniProt P17676). The experiment in a line: ATG_C_EBP_CIS: Attagene CIS-FACTORIAL HepG2 Assay for human CCAAT/Enhancer Binding Protein (C/EBP) beta (AID 2282927). As to conditions: HepG2 Attagene cis-factorial transcription factor reporter; actives raise or lower the signal. An outline of the steps: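 Changes in reporter mRNA, rather than exogenous chimeric receptor activity, reflect native C/EBP signalling in transfected HepG2 cells dosed for 24 h; transcripts are detected by RT-PCR and capillary electrophoresis.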
Sequence of CCAAT/enhancer-binding protein beta (Homo sapiens) (P17676 whole entry, looked up): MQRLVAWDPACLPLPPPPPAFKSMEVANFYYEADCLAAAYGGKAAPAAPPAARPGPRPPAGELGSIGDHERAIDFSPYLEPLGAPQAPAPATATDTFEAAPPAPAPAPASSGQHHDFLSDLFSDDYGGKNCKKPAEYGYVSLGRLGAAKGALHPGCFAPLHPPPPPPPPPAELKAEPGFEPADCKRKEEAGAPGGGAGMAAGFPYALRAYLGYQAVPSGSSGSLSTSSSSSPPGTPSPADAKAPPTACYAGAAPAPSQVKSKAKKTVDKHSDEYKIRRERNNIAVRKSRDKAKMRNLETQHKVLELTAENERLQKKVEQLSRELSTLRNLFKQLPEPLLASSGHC

The nature of test [3]: ATG_CMV_CIS: Attagene CIS-FACTORIAL HepG2 Assay for human CMV (Internal Marker) (AID 2282928).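 Further: endpoint acts as a background internal control marker rather than a target.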 As to conditions: HepG2 CMV promoter reporter, transcription factor profiling; actives raise or lower the signal. A digest of the protocol: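 Cell system: HepG2, transiently transfected multiple reporter units under cis promoters. Exposure: 24 h. Detection: RT-PCR, FAM labeling, HpaI digestion, capillary electrophoresis. Analysis: bidirectional, DMSO baseline.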

The nature of test [4]: ATG_AP_1_CIS: Attagene CIS-FACTORIAL HepG2 Assay for human Activator Protein 1 (AP-1) (AID 2282931). As to conditions: HepG2 Attagene cis-factorial AP-1 reporter mRNA; actives raise or lower the signal. A digest of the protocol: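 Multiplexed HepG2 reporter assay, 24 h dosing. mRNA induction detected by RT-PCR plus capillary electrophoresis. Activity fitted in both directions against DMSO.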

Test [5] can be described thus: ATG_AP_2_CIS: Attagene CIS-FACTORIAL HepG2 Assay for human Activator Protein 2 (AP-2) (AID 2282932). As to conditions: HepG2 AP-2 cis-reporter, Attagene transcription factor profiling; actives raise or lower the signal. A digest of the protocol:
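Step one: transient transfection of HepG2 with reporter transcription units. Step two: 24 h chemical exposure. Step three: RNA extraction, RT-PCR, labelled fragment analysis by capillary electrophoresis; DMSO serves as baseline.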

Test [6] is described as follows: ATG_BRE_CIS: Attagene CIS-FACTORIAL HepG2 Assay for human Bone Morphogenetic Protein (BMP) Response Element (BRE) (AID 2282933). The settings on record: HepG2 BMP response element reporter, Attagene transcription factor profiling; actives raise or lower the signal. A digest of the protocol:
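Endogenous transcription factor activity read in transiently transfected HepG2 cells after 24 h chemical exposure. Bidirectional curve fitting against DMSO; readout is reporter transcript level by RT-PCR with capillary electrophoresis of labelled products.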

Test [7] deals with Transcription factor E2F1 (Homo sapiens) (UniProt Q01094). The experiment in a line: ATG_E2F_CIS: Attagene CIS-FACTORIAL HepG2 Assay for human E2F Transcription Factor 1 (AID 2282935). As to conditions: HepG2 Attagene cis-reporter, E2F reporter RNA transcripts; actives raise or lower the signal. An outline of the steps: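 Total RNA from 24 h-treated, reporter-transfected HepG2 cells undergoes DNase I treatment, oligo(dT) reverse transcription, PCR and 6-FAM primer extension before capillary electrophoresis.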
Sequence of Transcription factor E2F1 (Homo sapiens) (Q01094 whole entry, looked up): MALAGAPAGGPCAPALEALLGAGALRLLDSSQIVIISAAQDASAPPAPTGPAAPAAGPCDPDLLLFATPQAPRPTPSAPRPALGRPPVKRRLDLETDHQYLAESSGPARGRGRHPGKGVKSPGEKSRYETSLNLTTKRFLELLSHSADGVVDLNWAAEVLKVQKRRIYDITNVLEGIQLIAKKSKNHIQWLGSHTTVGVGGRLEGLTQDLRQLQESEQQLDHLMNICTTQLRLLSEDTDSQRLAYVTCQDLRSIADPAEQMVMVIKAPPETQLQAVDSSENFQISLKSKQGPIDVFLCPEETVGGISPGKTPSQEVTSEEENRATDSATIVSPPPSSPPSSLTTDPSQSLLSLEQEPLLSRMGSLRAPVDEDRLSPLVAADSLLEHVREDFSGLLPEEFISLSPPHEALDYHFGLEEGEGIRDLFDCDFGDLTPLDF

The nature of test [8]: ATG_E_Box_CIS: Attagene CIS-FACTORIAL HepG2 Assay for human Enhancer Box (E-box) (AID 2282936). The settings on record: HepG2 E-box cis-reporter transcription, actives raise or lower the signal. A digest of the protocol: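 DMSO served as negative control and baseline for bidirectional fitting. Human hepatoma HepG2 cells, transiently transfected with cis-reporter constructs, were dosed 24 h; reporter mRNA read by RT-PCR and capillary electrophoresis.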

Test [9] is described as follows: ATG_M_61_CIS: Attagene CIS-FACTORIAL HepG2 Assay for M61 Transcription Factor (Internal Marker) (AID 2282937). The settings on record: HepG2 Attagene CIS-FACTORIAL M61 internal marker reporter; actives raise or lower the signal. A digest of the protocol:
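Endogenous transcription factor activity in HepG2 is read through transiently transfected cis-element reporter units. After 24 h dosing, RNA undergoes reverse transcription, PCR and primer extension with 6-FAM before capillary electrophoresis; DMSO-referenced bidirectional fit.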

Test [10] in a line: ATG_EGR_CIS: Attagene CIS-FACTORIAL HepG2 Assay for human Early Growth Response 1 (EGR1) (AID 2282938). The settings on record: HepG2 Attagene CIS-FACTORIAL EGR reporter mRNA; actives raise or lower the signal. An outline of the steps:
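Activity is taken as induction or loss of reporter mRNA versus DMSO, fitted bidirectionally. Transcripts from cis-regulated reporter units in transiently transfected HepG2 were measured after 24 h by RT-PCR with capillary electrophoresis.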

Test [11] can be described thus: ATG_M_19_CIS: Attagene CIS-FACTORIAL HepG2 Assay for M19 Transcription Factor (Internal Marker) (AID 2282939). The settings on record: HepG2 Attagene CIS-FACTORIAL M19 internal marker reporter; actives raise or lower the signal. A digest of the protocol: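 Internal marker readout, fitted in both directions against DMSO, from HepG2 cells carrying transfected cis-element reporter constructs; RT-PCR and capillary electrophoresis of reporter mRNA after 24 h exposure.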

A short description of test [12]: ATG_GATA_CIS: Attagene CIS-FACTORIAL HepG2 Assay for human GATA Binding Protein (AID 2282944). As to conditions: HepG2 GATA cis-element reporter, Attagene multiplex mRNA; actives raise or lower the signal. A digest of the protocol:
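Reporter transcripts from a GATA cis-regulated unit, among multiplexed reporters in transfected HepG2 cells, were measured by RT-PCR with capillary electrophoresis after 24 h dosing. Induction or loss scored relative to DMSO.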

Test [13] can be described thus: ATG_GLI_CIS: Attagene CIS-FACTORIAL HepG2 Assay for human Zinc Finger Protein GLI1 (AID 2282945). The settings on record: HepG2, Attagene cis-factorial reporter mRNA, GLI element; actives raise or lower the signal. A digest of the protocol: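 Bidirectional curve fits relative to DMSO, using reporter mRNA levels from RT-PCR plus capillary electrophoresis. Cells were HepG2 transiently carrying cis-regulated reporter constructs, harvested 24 h after dosing.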

Test [14] in a line: ATG_ISRE_CIS: Attagene CIS-FACTORIAL HepG2 Assay for human Interferon Regulatory Factor 1 (IRF1) binding to an Interferon-Stimulated Response Element (ISRE) (AID 2282948). The settings on record: HepG2 ISRE cis-reporter (Attagene), mRNA transcription readout; actives raise or lower the signal. A digest of the protocol: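 Quantitation relies on labelled RT-PCR fragments separated by capillary electrophoresis. Human HepG2 cells bearing cis-promoter reporter constructs were treated 24 h; DMSO served as baseline for bidirectional fitting.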

A short description of test [15]: ATG_M_32_CIS: Attagene CIS-FACTORIAL HepG2 Assay for M32 Transcription Factor (Internal Marker) (AID 2282949).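 Further: background control marker of the multiplexed CIS panel rather than a real target.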 The settings on record: HepG2 Attagene cis-factorial M32 reporter, mRNA; actives raise or lower the signal. An outline of the steps: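 Following 24 h chemical exposure of HepG2 cells transiently expressing cis-promoter reporter constructs, reporter transcript levels were determined by RT-PCR with fluorescent labelling and capillary electrophoresis, then fitted bidirectionally against DMSO.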

Test [16] is described as follows: ATG_MRE_CIS: Attagene CIS-FACTORIAL HepG2 Assay for human Metal Responsive Element (MRE) (AID 2282954). The settings on record: HepG2 MRE cis-reporter transcription, Attagene multiplex; actives raise or lower the signal. An outline of the steps:
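After a 24 h chemical exposure, transiently transfected HepG2 cells yield RNA whose reporter sequences are amplified, FAM-labelled and sized by capillary electrophoresis. Curves are fitted bidirectionally relative to DMSO.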

For test [17], the target named is Paired box protein Pax-6 (Homo sapiens) (UniProt P26367). The experiment in a line: ATG_Pax6_CIS: Attagene CIS-FACTORIAL HepG2 Assay for human Paired Box 6 (PAX6) (AID 2282956). The settings on record: HepG2 CIS-FACTORIAL PAX6 reporter transcription, RNA readout; actives raise or lower the signal. A digest of the protocol:
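After twenty-four hours of chemical exposure, transfected HepG2 cells are harvested for RNA. Cis-promoter reporter transcripts are amplified, fluorescently labelled and sized by capillary electrophoresis, with gain and loss of signal scored against DMSO.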

A short description of test [18]: ATG_PXRE_CIS: Attagene CIS-FACTORIAL HepG2 Assay for human Pregnane X Receptor Element (PXRE) (AID 2282957). The settings on record: HepG2 Attagene CIS-FACTORIAL PXRE reporter, mRNA; actives raise or lower the signal. An outline of the steps: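 HepG2 cells transiently transfected with cis-element-driven multiplexed reporter units; after 24 h chemical exposure, reporter mRNA measured by RT-PCR, 6-FAM labelling, HpaI digestion and capillary electrophoresis. Bidirectional fitting relative to DMSO.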

Test [19] concerns the target Transcription factor Sp1 (Homo sapiens) (UniProt P08047). The experiment in a line: ATG_Sp1_CIS: Attagene CIS-FACTORIAL HepG2 Assay for human Specificity Protein 1 (Sp1) (AID 2282961). As to conditions: HepG2 Sp1 cis-reporter transcription, actives raise or lower the signal. An outline of the steps: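 Cells: HepG2, transiently transfected with cis-regulated multiplexed reporters. Exposure: 24 h. Detection: reporter transcripts amplified, fluorescently labeled, restriction-digested and sized by capillary electrophoresis. Analysis: bidirectional fit relative to DMSO.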

Test [20] deals with Signal transducer and activator of transcription 3 (Homo sapiens) (UniProt P40763). The experiment in a line: ATG_STAT3_CIS: Attagene CIS-FACTORIAL HepG2 Assay for human Signal Transducer and Activator of Transcription 3 (STAT3) (AID 2282963). The settings on record: HepG2, Attagene cis-factorial STAT3 reporter transcription; actives raise or lower the signal. An outline of the steps:
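After a 24 h compound incubation, total RNA from MRTU-transfected HepG2 cells was converted to cDNA and reporter sequences PCR-amplified, labelled and profiled by capillary electrophoresis. Gain and loss of signal were referenced to DMSO.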

Active and inactive are the calls of the source. How the source made its calls: active means hit-call score of the fitted dose curve at least 0.9, where 1 is the maximum; inactive means score below 0.9.

Sequence of Paired box protein Pax-6 (Homo sapiens) (P26367 whole entry, looked up): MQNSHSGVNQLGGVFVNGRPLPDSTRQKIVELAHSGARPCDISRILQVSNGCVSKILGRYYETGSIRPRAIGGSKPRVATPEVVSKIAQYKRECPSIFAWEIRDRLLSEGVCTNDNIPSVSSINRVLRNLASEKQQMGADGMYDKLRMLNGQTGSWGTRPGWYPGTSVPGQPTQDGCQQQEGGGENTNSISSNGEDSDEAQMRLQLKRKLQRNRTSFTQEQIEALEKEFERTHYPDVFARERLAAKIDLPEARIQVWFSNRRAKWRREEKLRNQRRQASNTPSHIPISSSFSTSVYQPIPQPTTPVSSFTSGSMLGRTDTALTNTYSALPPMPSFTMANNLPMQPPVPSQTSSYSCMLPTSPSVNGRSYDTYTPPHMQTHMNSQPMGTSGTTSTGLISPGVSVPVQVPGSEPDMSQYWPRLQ
Sequence of Signal transducer and activator of transcription 3 (Homo sapiens) (P40763 whole entry, looked up): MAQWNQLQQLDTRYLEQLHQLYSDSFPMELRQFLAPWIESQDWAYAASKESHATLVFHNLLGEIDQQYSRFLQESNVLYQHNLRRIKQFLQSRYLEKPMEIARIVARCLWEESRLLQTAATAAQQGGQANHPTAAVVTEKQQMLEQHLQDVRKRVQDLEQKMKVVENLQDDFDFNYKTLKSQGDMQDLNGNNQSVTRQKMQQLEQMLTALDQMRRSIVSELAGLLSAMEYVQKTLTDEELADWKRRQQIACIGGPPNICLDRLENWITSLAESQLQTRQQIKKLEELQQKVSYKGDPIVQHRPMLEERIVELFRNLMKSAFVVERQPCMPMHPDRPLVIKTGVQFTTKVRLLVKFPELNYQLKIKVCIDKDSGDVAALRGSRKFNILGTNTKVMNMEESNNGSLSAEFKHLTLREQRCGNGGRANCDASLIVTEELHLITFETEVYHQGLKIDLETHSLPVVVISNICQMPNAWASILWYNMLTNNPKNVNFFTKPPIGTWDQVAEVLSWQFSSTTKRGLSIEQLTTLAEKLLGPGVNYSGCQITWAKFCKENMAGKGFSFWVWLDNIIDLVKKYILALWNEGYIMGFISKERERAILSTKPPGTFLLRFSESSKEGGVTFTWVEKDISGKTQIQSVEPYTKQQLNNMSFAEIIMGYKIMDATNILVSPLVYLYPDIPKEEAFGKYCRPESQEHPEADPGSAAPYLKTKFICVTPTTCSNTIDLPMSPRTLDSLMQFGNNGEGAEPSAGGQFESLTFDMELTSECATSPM
Sequence of Transcription factor Sp1 (Homo sapiens) (P08047 whole entry, looked up): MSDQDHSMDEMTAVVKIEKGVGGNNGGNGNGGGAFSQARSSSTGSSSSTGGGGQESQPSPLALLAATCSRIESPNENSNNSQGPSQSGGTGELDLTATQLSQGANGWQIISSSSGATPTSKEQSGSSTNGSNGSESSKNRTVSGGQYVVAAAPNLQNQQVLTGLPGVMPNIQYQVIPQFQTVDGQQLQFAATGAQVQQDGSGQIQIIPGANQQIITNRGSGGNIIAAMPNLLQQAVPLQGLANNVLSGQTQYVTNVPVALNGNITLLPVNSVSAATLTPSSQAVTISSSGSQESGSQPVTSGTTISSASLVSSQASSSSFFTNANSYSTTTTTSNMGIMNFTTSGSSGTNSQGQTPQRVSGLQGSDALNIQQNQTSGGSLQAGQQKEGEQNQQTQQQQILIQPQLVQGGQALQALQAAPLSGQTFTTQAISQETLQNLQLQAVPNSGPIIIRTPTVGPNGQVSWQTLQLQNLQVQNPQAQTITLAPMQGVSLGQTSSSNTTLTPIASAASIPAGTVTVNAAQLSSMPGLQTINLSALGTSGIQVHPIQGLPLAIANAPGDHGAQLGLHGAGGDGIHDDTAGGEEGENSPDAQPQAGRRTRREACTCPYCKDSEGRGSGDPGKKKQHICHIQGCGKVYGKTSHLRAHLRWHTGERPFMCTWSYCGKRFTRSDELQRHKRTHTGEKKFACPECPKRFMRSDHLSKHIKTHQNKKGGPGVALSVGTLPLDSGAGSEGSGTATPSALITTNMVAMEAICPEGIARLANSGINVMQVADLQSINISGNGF

On to `O=C(O)/C=C\C(=O)O`, for which the compound was classed as inactive in [1], in [2], in test [3], in test [4], in test [5] and in test [6]. Besides, the call in test [7], in test [8], in [9], in test [10], in test [11] and in [12] was inactive. The call in [13], in test [14], in [15], in test [16], in test [17] and in test [19] was inactive. Besides, in [20], the call was inactive. In addition, the half-maximal activity concentration (AC50) in test [18] is 41.1 µM (active).

Regarding `CC(C)(C)NC(=O)[C@@H]1CN(Cc2cccnc2)CCN1C[C@@H](O)C[C@@H](Cc1ccccc1)C(=O)N[C@H]1c2ccccc2C[C@H]1O`, the result in test [1], in test [2], in test [3], in test [4], in [5] and in [6] was inactive. The outcome in test [7], in [8], in test [9], in test [10], in test [11] and in test [12] was inactive. The compound was called inactive in test [13], in test [14], in [15], in [16], in test [17] and in [19]. The compound was classed as inactive in test [20]. Further, the AC50 in test [18] was 19.6 µM (active).

Take `O=C(C1CCCCC1)N1CC(=O)N2CCc3ccccc3C2C1` (stereo not given): the result in [1], in test [2], in test [3], in test [4], in test [5] and in test [6] was inactive. Besides, the compound was classed as inactive in [7], in [8], in test [9], in test [10], in [11] and in test [12]. The outcome in test [13], in test [14], in test [15], in test [16], in test [17] and in [19] was inactive. In [20], the compound was called inactive. For the same compound, the AC50 in test [18] is 7.1 µM (active).

For `CC/C=C/CCO`, the outcome in test [1], in test [2], in [3], in test [4], in test [5] and in test [6] was inactive. Further, the compound was called inactive in test [7], in test [8], in test [9], in test [10], in [11] and in [12]. Further, the result in test [13], in [14], in [15], in test [16], in [17] and in test [19] was inactive. The compound was classed as inactive in test [20]. Also, in test [18], the AC50 is 40.5 µM (active).
